PubChem BioAssay (NCI)
Compounds without any hit were thinned out: in the full panel of roughly 83,000, 20% have a hit.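 Assay: single dose, 48 h. Readout: percent growth (0 = no net growth; negative = cell death). Active: <10.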 Active and inactive are the calls of the source.

Key:
Assay in all cases: NCI-60 one-dose screen, 48 h (100 = growth as untreated, 0 = no growth, -100 = all killed)
SR leukemia = conditions: 10 µM unless noted
RPMI-8226 leukemia = conditions: 10 µM unless noted
OVCAR-8 ovarian = conditions: 10 µM unless noted
OVCAR-5 ovarian = conditions: 10 µM unless noted
OVCAR-4 ovarian = conditions: 10 µM
SK-OV-3 ovarian = conditions: 10 µM unless noted
IGROV1 ovarian = conditions: 10 µM unless noted
OVCAR-3 ovarian = conditions: 10 µM unless noted
HS 578T breast = conditions: 10 µM unless noted
NCI/ADR-RES ovarian = conditions: 10 µM unless noted
BT-549 breast = conditions: 10 µM unless noted
MDA-MB-435 melanoma = conditions: 10 µM unless noted
SW-620 colon = conditions: 10 µM unless noted
MCF7 breast = conditions: 10 µM unless noted
HCT-116 colon = conditions: 10 µM unless noted
HCC-2998 colon = conditions: 10 µM unless noted
KM12 colon = conditions: 10 µM unless noted
T-47D breast = conditions: 10 µM unless noted

Measured: growth

CC(C)c1ccc(C(=O)Nc2sc3c(c2C#N)CCC(=O)C3)cc1
inactive: OVCAR-8 ovarian 13.7% | OVCAR-5 ovarian 11.1% | SK-OV-3 ovarian 20.8% | IGROV1 ovarian 18.4% | HS 578T breast 25.4% | HCC-2998 colon 20.7%
active: SR leukemia -11.7% | RPMI-8226 leukemia -35.2% | OVCAR-4 ovarian -78% | OVCAR-3 ovarian -33.4% | NCI/ADR-RES ovarian 3.12% | BT-549 breast -9.76% | MDA-MB-435 melanoma -14.4% | SW-620 colon -19.1% | MCF7 breast 4.86% | HCT-116 colon -2.81% | KM12 colon 5.49%

COc1ccc(CC(C#N)c2ccc(Cl)cc2)cc1 (centres undefined)
inactive: SR leukemia 36.3% | RPMI-8226 leukemia 85% | OVCAR-8 ovarian 99% | OVCAR-5 ovarian 82.9% | OVCAR-4 ovarian 103% | SK-OV-3 ovarian 89.3% | IGROV1 ovarian 68.8% | OVCAR-3 ovarian 77.2% | NCI/ADR-RES ovarian 42.5% | T-47D breast 98.2% | BT-549 breast 74.9% | SW-620 colon 49% | MCF7 breast 75% | HCT-116 colon 72.4% | HCC-2998 colon 61.6% | KM12 colon 32.6%
active: MDA-MB-435 melanoma 0.297%

c1nc(N2CCOCC2)c2[nH]ccc2n1
inactive: SR leukemia 92% | RPMI-8226 leukemia 94.1% | OVCAR-8 ovarian 106% | OVCAR-5 ovarian 116% | OVCAR-4 ovarian 106% | SK-OV-3 ovarian 110% | IGROV1 ovarian 112% | OVCAR-3 ovarian 118% | HS 578T breast 96.7% | T-47D breast 112% | BT-549 breast 101% | MDA-MB-435 melanoma 112% | SW-620 colon 111% | MCF7 breast 90.6% | HCT-116 colon 103% | HCC-2998 colon 110% | KM12 colon 115%

CCN(CC)CCCCCCNc1cccc2cc(Br)cnc12
inactive: SR leukemia 28.4% | RPMI-8226 leukemia 68% | OVCAR-8 ovarian 80.2% | OVCAR-5 ovarian 117% | OVCAR-4 ovarian 87.5% | SK-OV-3 ovarian 111% | IGROV1 ovarian 60% | OVCAR-3 ovarian 84.2% | NCI/ADR-RES ovarian 79.9% | T-47D breast 112% | BT-549 breast 80.8% | MDA-MB-435 melanoma 31.5% | SW-620 colon 56.5% | MCF7 breast 109% | HCT-116 colon 72.2% | HCC-2998 colon 88.3% | KM12 colon 65.7%

O=C1CC(C(F)(F)F)Cc2nc3ccc(Br)cc3cc21 (centres undefined)
inactive: SR leukemia 75.2% | RPMI-8226 leukemia 77.5% | OVCAR-8 ovarian 95.7% | OVCAR-5 ovarian 87.2% | OVCAR-4 ovarian 74.6% | SK-OV-3 ovarian 85.7% | IGROV1 ovarian 73.4% | OVCAR-3 ovarian 94.2% | NCI/ADR-RES ovarian 95.1% | T-47D breast 62.9% | BT-549 breast 96.3% | MDA-MB-435 melanoma 94.4% | SW-620 colon 92.4% | MCF7 breast 74.3% | HCT-116 colon 73.9% | HCC-2998 colon 109% | KM12 colon 64.4%

COc1cc2c(cc1OCCCN1CCN(CCCOc3cc4c(cc3OC)C(=O)N3C[C@H](F)C[C@H]3C=N4)CC1)N=C[C@@H]1C[C@@H](F)CN1C2=O
active: SR leukemia -23.4% | RPMI-8226 leukemia -3.68% | OVCAR-5 ovarian 9.91% | OVCAR-4 ovarian 1.26% | OVCAR-3 ovarian 5.75% | BT-549 breast -68.5% | MDA-MB-435 melanoma -24.9% | SW-620 colon -19.1% | MCF7 breast 6.75% | HCT-116 colon 8.44% | HCC-2998 colon -13.1% | KM12 colon -20%
inactive: OVCAR-8 ovarian 24.4% | SK-OV-3 ovarian 36.1% | IGROV1 ovarian 12.4% | NCI/ADR-RES ovarian 63.6% | T-47D breast 13.4%

CCN(CC)CCCOc1ccc2c(c1)O/C(=C\c1cccc(OC)c1)C2=O
inactive: SR leukemia 63.3% | RPMI-8226 leukemia 96.2% | OVCAR-8 ovarian 90.8% | OVCAR-5 ovarian 95.7% | OVCAR-4 ovarian 94.2% | SK-OV-3 ovarian 115% | IGROV1 ovarian 97.7% | OVCAR-3 ovarian 91.2% | NCI/ADR-RES ovarian 94.8% | T-47D breast 87.6% | BT-549 breast 78.4% | MDA-MB-435 melanoma 91.9% | SW-620 colon 73.9% | MCF7 breast 72.8% | HCT-116 colon 51.8% | HCC-2998 colon 86.7% | KM12 colon 93.2%

COC(=O)c1c(C)[nH]c(/C=C2\N=C(c3ccc[nH]3)C=C2OC)c1C
inactive: SK-OV-3 ovarian 48.4% | NCI/ADR-RES ovarian 13.3%
active: SR leukemia 4.93% | RPMI-8226 leukemia -16.1% | OVCAR-8 ovarian -7.15% | OVCAR-5 ovarian 0.695% | OVCAR-4 ovarian -67.2% | IGROV1 ovarian -8.84% | OVCAR-3 ovarian -40.6% | HS 578T breast -27.4% | MDA-MB-435 melanoma -44.9% | SW-620 colon 1.56% | MCF7 breast 1.82% | HCT-116 colon -75% | HCC-2998 colon -40.9% | KM12 colon -2.32%

COc1ccc(C(=O)CCC(=O)O)cc1
active: HCT-116 colon 7.77%
inactive: SR leukemia 99.7% | RPMI-8226 leukemia 87.3% | OVCAR-8 ovarian 71.4% | OVCAR-5 ovarian 88.3% | OVCAR-4 ovarian 64.8% | SK-OV-3 ovarian 115% | IGROV1 ovarian 96.8% | OVCAR-3 ovarian 79% | NCI/ADR-RES ovarian 83.6% | T-47D breast 33.9% | MDA-MB-435 melanoma 107% | SW-620 colon 84.5% | MCF7 breast 21.2% | HCC-2998 colon 102% | KM12 colon 103%

Fc1ccc(NC(=S)c2ccccc2)cc1
inactive: SR leukemia 102% | RPMI-8226 leukemia 89% | OVCAR-8 ovarian 102% | OVCAR-5 ovarian 94.5% | OVCAR-4 ovarian 100% | SK-OV-3 ovarian 117% | IGROV1 ovarian 106% | HS 578T breast 101% | NCI/ADR-RES ovarian 108% | T-47D breast 96.4% | BT-549 breast 90.3% | MDA-MB-435 melanoma 98% | SW-620 colon 102% | MCF7 breast 93.9% | HCT-116 colon 103% | HCC-2998 colon 116% | KM12 colon 100%

CC1(C(=O)O)CCC(N)(C(=O)O)C1(C)C (centres undefined)
inactive: SR leukemia 105% | RPMI-8226 leukemia 91.9% | OVCAR-8 ovarian 111% | OVCAR-5 ovarian 115% | OVCAR-4 ovarian 104% | SK-OV-3 ovarian 97% | IGROV1 ovarian 108% | OVCAR-3 ovarian 102% | NCI/ADR-RES ovarian 118% | T-47D breast 98.4% | MDA-MB-435 melanoma 115% | SW-620 colon 108% | MCF7 breast 99.5% | HCT-116 colon 110% | HCC-2998 colon 120% | KM12 colon 111%

COc1cc2c(cc1OCCCCCOc1ccc(-n3c(C)nc4ccccc4c3=O)cc1)N=C[C@@H]1CCCN1C2=O
inactive: OVCAR-5 ovarian 10.5%
active: SR leukemia -25.4% | RPMI-8226 leukemia -35% | OVCAR-8 ovarian 9.85% | OVCAR-4 ovarian -27.8% | SK-OV-3 ovarian -0.258% | IGROV1 ovarian -28.7% | OVCAR-3 ovarian -15.8% | NCI/ADR-RES ovarian -14.6% | T-47D breast -7.89% | BT-549 breast -89.2% | MDA-MB-435 melanoma -58.1% | SW-620 colon -13.8% | MCF7 breast -53.6% | HCT-116 colon 0.749% | HCC-2998 colon -61.7% | KM12 colon -45.7%

Cc1cc(-c2ccc(N=Nc3c(S(=O)(=O)O)cc4cc(S(=O)(=O)O)cc(N)c4c3O)c(C)c2)ccc1N=Nc1cc(S(=O)(=O)O)c2ccccc2c1O
inactive: SR leukemia 106% | RPMI-8226 leukemia 98.5% | OVCAR-8 ovarian 96.6% | OVCAR-5 ovarian 86.8% | OVCAR-4 ovarian 105% | SK-OV-3 ovarian 93.4% | IGROV1 ovarian 95.8% | HS 578T breast 90.7% | NCI/ADR-RES ovarian 97.2% | T-47D breast 99.6% | BT-549 breast 107% | MDA-MB-435 melanoma 104% | SW-620 colon 109% | MCF7 breast 92.2% | HCT-116 colon 96.4% | HCC-2998 colon 104% | KM12 colon 102%

CCOC(=O)c1sc2nc(-c3cc(OC)c(OC)c(OC)c3)nc(N3CCOCC3)c2c1C
active: RPMI-8226 leukemia 9.94%
inactive: SR leukemia 41.8% | OVCAR-8 ovarian 44.1% | OVCAR-5 ovarian 74% | OVCAR-4 ovarian 19.7% | SK-OV-3 ovarian 56.1% | IGROV1 ovarian 50.5% | OVCAR-3 ovarian 15.5% | NCI/ADR-RES ovarian 53.9% | BT-549 breast 41.2% | MDA-MB-435 melanoma 35.7% | SW-620 colon 36.4% | MCF7 breast 27.1% | HCT-116 colon 25.6% | HCC-2998 colon 51.5% | KM12 colon 31.4%

N#CCCc1c[nH]c2ccccc12
inactive: SR leukemia 91.5% | RPMI-8226 leukemia 92.7% | OVCAR-8 ovarian 91.9% | OVCAR-5 ovarian 102% | OVCAR-4 ovarian 93% | SK-OV-3 ovarian 88.9% | IGROV1 ovarian 103% | OVCAR-3 ovarian 98.7% | NCI/ADR-RES ovarian 99.3% | BT-549 breast 97.6% | MDA-MB-435 melanoma 101% | SW-620 colon 92% | MCF7 breast 94.8% | HCT-116 colon 92.8% | HCC-2998 colon 113%
